Results published in PubChem BioAssay (NCATS).
Records with an inconclusive call do not appear. Activity calls are given as the source filed them. Unless noted, calls come from the whole dose curve; as a rule, active = well fitted curve in the direction sought with a large enough effect; inconclusive = small, poorly fitted or top-dose-only effect, or another doubt; inactive = no such curve, though single readings can be large; an effect the other way counts as inactive or inconclusive.

Assays:
[1] = biological target: Transient receptor potential cation channel subfamily V member 1 (Homo sapiens) (UniProt Q8NER1); test: HTS Assay for Compounds that Act as Enhancers of the Vanilloid Receptor 1 (AID 488979); note: 0% is about no effect
Outline: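 Calcium influx kinetics via Fluo-8 (480/520 nm) in TRPV1-expressing cells, 2000/well cultured overnight at 35.5C. Compound-alone read 3 min (agonist phase), followed by EC20 capsaicin challenge for 2 min (enhancer phase).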

[2] = biological target: Thyrotropin receptor (Homo sapiens) (UniProt P16473); test: qHTS Assay for Antagonists of the Thyroid Stimulating Hormone Receptor (AID 488980); note: series mostly up to about 58 µM; 0% is about no effect
Outline: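 TSHR-transfected HEK293 cells (2000/well) in HEPES-buffered HBSS with 70 uM RO 20-1724 were stimulated with 4 nM TSH (EC80, final) in the presence of compound. cAMP was measured by HTRF competition after lysis and 30 min at RT.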

[3] = biological target: D(1A) dopamine receptor (Homo sapiens) (UniProt P21728); test: HTS Assay for Allosteric Agonists of the Human D1 Dopamine Receptor: Primary Screen for Antagonists (AID 488983);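 note: calcium flux response to an EC80 dopamine challenge measured with no-wash dye; % is set by controls: 0 for no effect and ±100 for the full control effect; nearly all actives have a fitted effect of over 65% in size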
Outline: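 Kinetic fluorescence at 1 cycle/sec tracked intracellular calcium in force-coupled, tetracycline-inducible HEK293 T-REx D1 cells. Loss of response to an EC80 dopamine dose, given 180 s after compound, marked antagonists.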

[4] = Validation screen for small molecules that induce genotoxicity in human embryonic kidney (HEK293T) cells expressing luciferase-tagged ELG1 (AID 493106); note: 0% is about no effect
Outline: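 Cells were dispensed at 2,000 per well, then 23 nL compound or DMSO was pinned in. After 16 hr at 37 °C and 5% CO2, ONE-Glo reagent was added. Luciferase activity was measured following 30 min at room temperature.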

[5] = biological target: ATPase family AAA domain-containing protein 5 (Homo sapiens) (UniProt Q96QE3); test: Validation screen for small molecules that inhibit ELG1-dependent DNA repair in human embryonic kidney (HEK293T) cells expressing luciferase-tagged ELG1 (AID 493107);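 note: cells co-treated with the DNA-damaging agent 5-fluorouridine alongside compound; series mostly up to about 46 µM; % is set by controls: 0 for no effect and ±100 for the full control effect; inhibitors lower the ELG1-luciferase luminescence signal; nearly all actives have a fitted effect of over 70% in size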
Outline: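 Cells are dispensed in 1536-well format, then 5-fluorouridine and compound are pinned in. After a 16 hr incubation at 37 °C and 5% CO2, ONE-Glo is added and luciferase measured on a CCD imager.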

[6] = biological target: Thyrotropin-releasing hormone receptor (Homo sapiens) (UniProt P34981); test: qHTS for Small Molecule Agonists and Allosteric Enhancers of Human TRH Receptor: Validation Screen for Agonists (AID 493127;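 active = calcium activation more than 3 SD above the typical response in the agonist read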;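 note: intracellular calcium rise by fluo-8 fluorescence before TRH EC20 addition; 0% is about no effect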); settings: TRH receptor agonist cell assay; at 2 µM; hits give high values
Outline: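 Compounds are added by online pintool to dye-loaded TRHR cells while fluorescence is recorded every second. A rise in calcium signal during the agonist read marks activation; a later 10 nM TRH addition (EC20) serves the separate enhancer mode.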

[7] = biological target: D(1A) dopamine receptor (Homo sapiens) (UniProt P21728); test: HTS Assay for Allosteric Agonists of the Human D1 Dopamine Receptor: Primary Screen for Agonists (AID 488981); note: 0% is about no effect
Outline: (§1)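 Calcium flux in an inducible, force-coupled HEK293 Trex D1 line (overnight at 30 C): agonist mode is the 180 s kinetic read after compound; potentiator mode is the following 180 s read after dopamine at EC20.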

[8] = biological target: D(1A) dopamine receptor (Homo sapiens) (UniProt P21728); test: HTS Assay for Allosteric Agonists of the Human D1 Dopamine Receptor: Primary Screen for Potentiators (AID 488982); note: 0% is about no effect
Outline: as §1

D(1A) dopamine receptor (Homo sapiens), sequence (P21728 whole entry, looked up): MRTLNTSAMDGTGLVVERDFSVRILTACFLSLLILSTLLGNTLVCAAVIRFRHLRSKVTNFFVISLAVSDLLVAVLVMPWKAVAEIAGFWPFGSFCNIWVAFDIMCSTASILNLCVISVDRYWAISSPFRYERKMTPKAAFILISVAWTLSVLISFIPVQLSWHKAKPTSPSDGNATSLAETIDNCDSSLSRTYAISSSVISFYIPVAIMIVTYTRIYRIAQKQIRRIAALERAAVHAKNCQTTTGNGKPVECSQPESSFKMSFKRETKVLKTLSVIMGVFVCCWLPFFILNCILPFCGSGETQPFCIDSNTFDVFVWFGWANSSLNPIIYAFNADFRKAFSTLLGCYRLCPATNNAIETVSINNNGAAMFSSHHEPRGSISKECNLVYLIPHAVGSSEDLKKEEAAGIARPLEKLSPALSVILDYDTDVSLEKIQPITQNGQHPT
Thyrotropin-releasing hormone receptor (Homo sapiens), sequence (P34981 whole entry, looked up): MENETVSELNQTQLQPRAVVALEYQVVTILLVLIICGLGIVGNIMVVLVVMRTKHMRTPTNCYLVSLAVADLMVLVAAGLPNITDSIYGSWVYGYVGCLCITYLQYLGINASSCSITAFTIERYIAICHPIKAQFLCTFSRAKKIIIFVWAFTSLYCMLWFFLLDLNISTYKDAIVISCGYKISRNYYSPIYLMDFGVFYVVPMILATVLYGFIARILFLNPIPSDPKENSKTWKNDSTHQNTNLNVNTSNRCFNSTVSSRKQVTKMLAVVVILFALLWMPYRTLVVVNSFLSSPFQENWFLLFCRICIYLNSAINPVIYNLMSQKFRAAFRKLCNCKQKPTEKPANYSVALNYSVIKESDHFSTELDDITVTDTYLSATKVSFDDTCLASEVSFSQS
ATPase family AAA domain-containing protein 5 (Homo sapiens), sequence (Q96QE3 whole entry, looked up, the tested form may be a part): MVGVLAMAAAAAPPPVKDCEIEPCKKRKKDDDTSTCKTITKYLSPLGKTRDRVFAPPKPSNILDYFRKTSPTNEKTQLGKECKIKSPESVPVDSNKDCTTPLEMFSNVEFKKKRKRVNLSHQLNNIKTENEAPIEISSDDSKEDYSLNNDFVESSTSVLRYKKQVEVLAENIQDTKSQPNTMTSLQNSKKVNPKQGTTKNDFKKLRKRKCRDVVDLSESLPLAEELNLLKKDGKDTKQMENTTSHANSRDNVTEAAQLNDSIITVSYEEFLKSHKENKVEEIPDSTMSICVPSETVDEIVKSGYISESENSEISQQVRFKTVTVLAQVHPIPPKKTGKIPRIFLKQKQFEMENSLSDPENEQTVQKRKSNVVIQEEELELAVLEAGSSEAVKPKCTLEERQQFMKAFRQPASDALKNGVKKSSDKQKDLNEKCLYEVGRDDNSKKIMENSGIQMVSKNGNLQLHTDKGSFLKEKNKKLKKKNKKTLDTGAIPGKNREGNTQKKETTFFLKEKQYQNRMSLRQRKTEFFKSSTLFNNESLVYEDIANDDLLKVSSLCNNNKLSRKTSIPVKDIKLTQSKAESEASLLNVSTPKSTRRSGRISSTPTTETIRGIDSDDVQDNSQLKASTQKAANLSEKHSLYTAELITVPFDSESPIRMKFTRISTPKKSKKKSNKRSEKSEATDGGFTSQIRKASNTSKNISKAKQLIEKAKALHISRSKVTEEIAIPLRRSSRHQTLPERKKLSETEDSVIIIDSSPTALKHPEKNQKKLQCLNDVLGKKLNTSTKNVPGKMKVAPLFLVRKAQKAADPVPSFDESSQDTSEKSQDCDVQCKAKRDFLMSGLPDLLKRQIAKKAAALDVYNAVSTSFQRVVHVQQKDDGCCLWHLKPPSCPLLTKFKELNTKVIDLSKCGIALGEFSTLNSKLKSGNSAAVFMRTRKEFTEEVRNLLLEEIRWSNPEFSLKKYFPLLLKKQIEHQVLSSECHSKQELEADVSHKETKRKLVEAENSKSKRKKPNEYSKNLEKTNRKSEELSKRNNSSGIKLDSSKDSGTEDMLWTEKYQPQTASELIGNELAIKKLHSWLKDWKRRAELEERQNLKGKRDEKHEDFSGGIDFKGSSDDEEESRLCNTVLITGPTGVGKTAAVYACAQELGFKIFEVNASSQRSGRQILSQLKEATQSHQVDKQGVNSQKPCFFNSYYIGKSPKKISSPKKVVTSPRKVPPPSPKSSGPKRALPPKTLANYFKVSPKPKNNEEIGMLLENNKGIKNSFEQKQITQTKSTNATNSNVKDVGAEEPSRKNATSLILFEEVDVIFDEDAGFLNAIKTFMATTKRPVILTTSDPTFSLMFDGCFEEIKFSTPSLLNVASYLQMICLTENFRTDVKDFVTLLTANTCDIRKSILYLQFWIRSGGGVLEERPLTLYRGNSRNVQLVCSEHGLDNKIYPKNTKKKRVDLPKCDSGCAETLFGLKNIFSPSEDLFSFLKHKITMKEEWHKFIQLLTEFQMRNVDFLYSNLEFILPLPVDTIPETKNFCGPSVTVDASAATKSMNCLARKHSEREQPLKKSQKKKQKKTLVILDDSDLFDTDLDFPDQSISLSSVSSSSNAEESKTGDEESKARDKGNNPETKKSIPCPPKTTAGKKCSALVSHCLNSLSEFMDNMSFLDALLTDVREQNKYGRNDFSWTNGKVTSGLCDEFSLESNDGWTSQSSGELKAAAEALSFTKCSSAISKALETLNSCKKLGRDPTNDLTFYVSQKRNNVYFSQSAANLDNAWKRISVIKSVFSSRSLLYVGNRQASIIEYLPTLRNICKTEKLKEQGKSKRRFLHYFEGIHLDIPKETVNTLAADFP
Transient receptor potential cation channel subfamily V member 1 (Homo sapiens), sequence (Q8NER1 whole entry, looked up): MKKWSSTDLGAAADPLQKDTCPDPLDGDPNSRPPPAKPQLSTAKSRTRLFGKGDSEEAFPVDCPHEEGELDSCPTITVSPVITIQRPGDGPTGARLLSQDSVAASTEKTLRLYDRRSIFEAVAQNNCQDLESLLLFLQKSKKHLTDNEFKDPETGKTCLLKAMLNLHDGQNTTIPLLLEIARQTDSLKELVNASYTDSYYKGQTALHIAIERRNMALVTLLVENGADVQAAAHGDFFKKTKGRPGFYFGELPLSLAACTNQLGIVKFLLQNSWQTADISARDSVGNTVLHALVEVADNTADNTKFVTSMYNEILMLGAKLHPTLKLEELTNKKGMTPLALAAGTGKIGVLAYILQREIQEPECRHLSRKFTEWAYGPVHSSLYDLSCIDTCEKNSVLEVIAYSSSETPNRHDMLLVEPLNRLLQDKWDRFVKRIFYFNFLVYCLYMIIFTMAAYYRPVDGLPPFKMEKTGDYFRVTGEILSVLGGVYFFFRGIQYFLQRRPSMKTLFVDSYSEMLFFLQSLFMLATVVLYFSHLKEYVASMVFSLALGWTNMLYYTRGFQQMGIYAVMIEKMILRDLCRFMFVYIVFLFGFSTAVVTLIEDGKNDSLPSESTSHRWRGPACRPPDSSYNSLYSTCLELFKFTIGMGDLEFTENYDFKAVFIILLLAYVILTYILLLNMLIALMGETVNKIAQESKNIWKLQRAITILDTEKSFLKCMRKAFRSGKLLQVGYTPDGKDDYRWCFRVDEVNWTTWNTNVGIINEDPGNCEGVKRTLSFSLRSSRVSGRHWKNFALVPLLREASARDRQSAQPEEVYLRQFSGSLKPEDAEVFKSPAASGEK
Thyrotropin receptor (Homo sapiens), sequence (P16473 whole entry, looked up): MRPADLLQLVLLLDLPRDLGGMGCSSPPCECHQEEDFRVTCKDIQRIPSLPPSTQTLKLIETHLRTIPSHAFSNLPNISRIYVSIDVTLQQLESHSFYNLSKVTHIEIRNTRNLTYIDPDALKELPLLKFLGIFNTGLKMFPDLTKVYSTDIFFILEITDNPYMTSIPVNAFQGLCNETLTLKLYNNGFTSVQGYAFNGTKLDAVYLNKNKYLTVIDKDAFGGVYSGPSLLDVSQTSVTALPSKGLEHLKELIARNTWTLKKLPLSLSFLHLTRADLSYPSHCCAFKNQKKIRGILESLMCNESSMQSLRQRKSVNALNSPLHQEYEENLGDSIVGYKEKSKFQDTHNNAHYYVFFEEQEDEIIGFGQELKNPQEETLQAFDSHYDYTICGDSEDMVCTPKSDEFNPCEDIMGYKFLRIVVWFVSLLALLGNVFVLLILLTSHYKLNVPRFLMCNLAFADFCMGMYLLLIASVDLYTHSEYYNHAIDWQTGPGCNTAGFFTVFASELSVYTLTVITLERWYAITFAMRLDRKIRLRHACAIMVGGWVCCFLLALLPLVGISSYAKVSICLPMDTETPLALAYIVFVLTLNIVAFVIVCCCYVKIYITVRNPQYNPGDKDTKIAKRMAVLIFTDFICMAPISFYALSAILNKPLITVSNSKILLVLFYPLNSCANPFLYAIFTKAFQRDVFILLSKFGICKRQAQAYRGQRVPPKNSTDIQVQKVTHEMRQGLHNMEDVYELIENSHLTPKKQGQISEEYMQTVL

C=CCn1c(=O)c2c(nc(-c3ccc(S(=O)(=O)O)cc3)n2C)n(C)c1=O
inactive: outcome [1] | outcome [2] | Potency [3] | Potency [4] | Potency [5] | activation [6] -0.312%

O=C(O)[C@H]1NCCC[C@H]1C(=O)O
inactive: outcome [1] | Potency [7] | Potency [8] | Potency [3] | Potency [4] | Potency [5] | activation [6] -0.188%

NC(=O)c1ccccc1
inactive: outcome [1] | Potency [7] | Potency [8] | Potency [3] | Potency [4] | Potency [5] | activation [6] 0.25%

COc1ccccc1N1CCN(CCCNc2c(C)c(=O)n(C)c(=O)n2C)CC1
inactive: outcome [1] | outcome [2] | Potency [8] | Potency [3] | Potency [4] | activation [6] 0.0625%

CC(C)NCC(O)COc1ccc(CC(N)=O)cc1 (stereo not drawn)
inactive: outcome [1] | Potency [7] | Potency [8] | Potency [3] | Potency [4] | activation [6] 0.875%

NC1CCN(O)C1=O (stereo not drawn)
inactive: outcome [1] | Potency [7] | Potency [8] | Potency [3] | Potency [4] | activation [6] 0.875%

COc1ccc2c(c1)c(CC(=O)O)c(C)n2Cc1ccc(Cl)cc1
inactive: outcome [1] | Potency [7] | Potency [8] | Potency [3] | Potency [4] | activation [6] -0.188%

O=C1Nc2ccc(I)cc2/C1=C/c1cc(Br)c(O)c(Br)c1
inactive: outcome [1] | outcome [2] | Potency [8] | Potency [4] | Potency [5] | activation [6] 8.19%

OC[C@H]1NC[C@@H](O)[C@@H]1O
inactive: outcome [1] | Potency [7] | Potency [8] | Potency [3] | Potency [4] | Potency [5] | activation [6] 1.19%

CC#CCOC(=O)c1c(C)nc2sc3c(c2c1N)CCC(O)C3 (stereo not drawn)
inactive: outcome [1] | Potency [7] | Potency [8] | Potency [3] | Potency [4] | activation [6] 0.438%

C=CC1(C)CC(=O)C2(O)C(C)(O1)C(OC(C)=O)C(O)C1C(C)(C)CCC(O)C12C (stereo not drawn)
inactive: outcome [1] | outcome [2] | Potency [8] | Potency [3] | Potency [5]

CC(=O)NNC(=O)N1Cc2ccccc2Oc2ccc(Cl)cc21
inactive: outcome [1] | Potency [7] | Potency [8] | Potency [3] | Potency [4] | Potency [5] | activation [6] 0.562%

C=CC[C@H](N)C(=O)O
inactive: outcome [1] | Potency [7] | Potency [8] | Potency [3] | Potency [4] | Potency [5] | activation [6] -3.19%

Cc1nc2c(OCc3ccccc3)cccn2c1CC#N
inactive: outcome [1] | Potency [7] | Potency [8] | Potency [3] | Potency [4] | activation [6] 0.25%
